# JMJD2A Tudor inh = blocks the human JMJD2A Tudor domain | O75164 | AlphaScreen JMJD2A-Tudor / H3K4me3 peptide binding | Potency, µM (top dose mostly 114 µM), without a hit: at the top dose activity change, negative = inhibition, hits mostly inhibitors | hit rate 4.4% among 390,000; also: potency is read from the fitted curve at half-maximal effect; % is scaled to controls: 0 for no effect and ±100 for the full control effect; nearly all actives have a fitted effect of over 50% in size
# PI5P4K alpha inh = blocks human PI5P4K alpha kinase activity | P48426 | PI5P4Kalpha enzyme, ADP-Glo luminescence, 60 min; active compounds read low | max response, % | hit rate 1.2% among 330,000 | AID 652105; active = max response of -50% or lower; inconclusive = between -30% and -50%; inactive = -30% or higher; also: value at the top dose of about 77 µM; % is scaled to controls: 0 for no effect and ±100 for the full control effect
#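 Reactions run in 0.038 M HEPES pH 7.4, 0.28 mM EGTA, 0.1% CHAPS and 5% DMSO, with PI5P4Kalpha, substrate, compound and 5 microM ATP final, one hour at room temperature. Readout is ADP-Glo luminescence.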
# BAZ2B block = blocks human BAZ2B; Q9UIF8; AlphaScreen BAZ2B-H3K14Ac peptide displacement; hit rate 4.4% among 360,000; Potency, µM (doses to about 114 µM), inactives show top-dose activity change, negative = inhibition, most hits filed as inhibitors; also: potency is read from the fitted curve at half-maximal effect; % is scaled to controls: 0 for no effect and ±100 for the full control effect; nearly all actives have a fitted effect of over 60% in size
#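 Multi-concentration screen (max 110 uM) measuring displacement of acetylated histone H3 peptide from BAZ2B by AlphaScreen, using 50 nM protein, 50 nM peptide and 10 ug/mL streptavidin donor plus Ni-chelate acceptor beads.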
# HP1b chromo inh = HP1-beta chromodomain-methylated histone interaction inhibition; AlphaScreen HP1-beta / biotin-H3K9me3 peptide binding; Potency, µM (series often up to 114 µM), without a hit: at the highest dose activity change, negative = inhibition, most hits filed as inhibitors; hit rate 0.56% among 390,000; AID 540317; also: potency is read from the fitted curve at half-maximal effect; nearly all actives have a fitted effect of over 70% in size
#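 HP1-beta protein (50 nM final) preincubated 30 min at room temperature with biotinylated H3(1-18)K9me3 peptide (50 nM) in PBS pH 7.4, 0.01% Tween-20, then compound added for 30 min. AlphaScreen streptavidin donor/nickel chelate acceptor beads (10 ug/mL final), 30 min dark, luminescence read.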
# PLK1 PBD inh = blocks phosphopeptide binding to human PLK1 polo-box domain; P53350; Plk1 PBD binding of FITC phosphopeptide, fluorescence polarization; Potency, µM, for inactives: max response, negative = inhibition, most hits filed as inhibitors; hit rate 2.8% among 360,000; also: potency is read from the fitted curve at half-maximal effect; series mostly up to about 57 µM; % is scaled to controls: 0 for no effect and ±100 for the full control effect; nearly all actives have a fitted effect of over 65% in size
# G9a inh = G9a (human) methyltransferase inhibition; Q96KQ7; G9a H3K9 monomethylation, AlphaScreen, 2 h; Potency, µM (highest dose often 102 µM), inactives show top-dose activity, negative = inhibition, most hits filed as inhibitors; hit rate 8.8% among 350,000; also: potency is read from the fitted curve at half-maximal effect; % is scaled to controls: 0 for no effect and ±100 for the full control effect; nearly all actives have a fitted effect of over 75% in size
#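 AlphaScreen detection with an anti-monomethyl H3K9 antibody quantified product after a 2 h room-temperature reaction containing 500 nM biotinylated H3K9 peptide, 20 µM SAM and 20 nM enzyme, which had been preincubated 15 min with compound.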
# An asterisk follows results filed as active; ? = inconclusive; nt = no result shown; [ ] = remark or other dose. Hits are enriched below; roughly 12% of the tested compounds scored in any of these assays. Unless noted, calls follow the shape of the dose curve; as a rule, active = well fitted curve in the direction sought with a large enough effect; inconclusive = small, poorly fitted or top-dose-only effect, or another doubt; inactive = no such curve, though single readings can be large; an effect the other way counts as inactive or inconclusive.
SMILES,JMJD2A Tudor inh,PI5P4K alpha inh,BAZ2B block,HP1b chromo inh,PLK1 PBD inh,G9a inh
Cc1cccc(Cc2cccc(C)c2O)c1O,-11%,-4,nt,-6%,-14%,nt
CCOC(=O)c1cccc(NC(=O)CSc2nnc(CNc3ccc(C)cc3)n2CC)c1,-24%,nt,50µM*,13%,-4%,?
O=C(c1ccco1)N1CCN(Cc2cc(=O)c(OCc3ccc(F)cc3)co2)CC1,7%,-3,0%,22%,8%,-24%
COc1ccc(CNc2ncnc3ccc(-c4ccoc4)cc23)c(OC)c1,nt,nt,nt,nt,nt,-29%[0.501 µM]
O=C(NCc1ccc(F)cc1)C1CCCN1S(=O)(=O)c1ccccc1C(F)(F)F (configuration not stated),-21%,0,-2%,42%,-5%,15%[12.7 µM]
NC(=S)NN=C1CCCCCCCCC1,-19%,-12,nt,4%,-10%,nt
Cc1ccc(NC(=O)N/C=C/c2ccco2)cc1C,?,-57*,-33%,7%,4%,32µM*
CCOc1ccc(C(=O)OCC(=O)N2CCOCC2)cc1OCC,-15%,-3,5%,-22%,-13%,22%
O=C1NC(=S)S/C1=C\c1cc(Cl)cc(Cl)c1O,40µM*,-58*,nt,45µM*,?,nt
CCOC(=O)c1cc(CC)sc1NC(=O)c1ccc2c(c1)OCCO2,-1%[11.4 µM],1,44%,74%,21µM*,7%[12.7 µM]
CCN(CC)Cc1oc(CO)cc(=O)c1O,?,1,32µM*,?,-12%,13µM*
CC1=NN(C(N)=S)C(=O)C1N=Nc1ccccc1O (configuration not stated),56µM*,0,50µM*,47%,-7%,nt
C=CCn1c(COc2ccc(Cl)cc2)nnc1SCc1ccc(C#N)cc1,?,-80*,3%,59%,-8%,28µM*
COc1ccc(/C=C2\C(=O)NC(=O)c3ccccc32)cc1OC,-21%,-2,nt,10%,4.7µM*,nt
O=C(NCc1ccc(S(=O)(=O)NC2CCCCC2)s1)c1ccccc1,1%,-1,-10%,37%,0%,?
Cc1cc(C)c2cccc(N)c2n1,-10%,4,-14%,37%,2%,nt
CCN(c1cc(C)cc(C)c1)S(=O)(=O)c1nnc(NC(=O)c2cccs2)s1,-27%,nt,-5%,4%,nt,-28%[59 µM]
CC1(C(=O)Nc2cnc3ccccc3c2)CCN1Cc1ccc(-c2ccccc2)o1 (configuration not stated),nt,1,nt,nt,-20%,nt
CC(NC(=O)Cc1ccc(-c2ccccc2)cc1)c1ccccc1 (configuration not stated),-10%,-15,1%,?,27µM*,?
O=C(Nc1ccccc1N1CCCC1)c1cccc(-c2cc3ccccc3oc2=O)c1,?,-14,?,-21%,-17%,?
CCN(CC)S(=O)(=O)c1ccc(N2CCOCC2)c(NS(=O)(=O)c2ccc(C(C)C)cc2)c1,25µM*,-22,7%,?,?,21%
COCC(=O)N1CCC[C@@]2(CCN(c3ccncc3)C2)C1,nt,nt,nt,nt,nt,3%[12.7 µM]
COc1ccc(OC)c(NC(=O)[C@H](CSCc2ccccc2)N2Cc3ccccc3C2=O)c1,-29%,nt,-34%,28%,nt,-5%[59 µM]
O=S(=O)(c1ccc(Cl)cc1)N1CCN(C2CCN(Cc3ccccc3)CC2)CC1,-20%,-6,0%,4%,-4%,-6%
CCOc1cccc(NC(=O)C2CC(=O)N(C)C(=Nc3ccc(F)cc3)S2)c1 (configuration not stated),-7%,nt,-7%,52%,nt,9%[59 µM]
CC(C)c1cnc2c(c1SCC(=O)Nc1ccc(C(N)=O)cc1)c(=O)n(C)c(=O)n2C,-4%,nt,14%,32%[57 µM],nt,5%[59 µM]
CCc1cccc(C)c1NC(=S)NCc1ccc2c(c1)cc(C)n2C,50µM*,-7,25µM*,-18%,-7%,40µM*
COc1cc(-c2nc3ccccn3c2/N=C/c2cccc(OC)c2O)ccc1O,?,-3,-15%,20%,-4%,9%
CC1(C)SCC(C(=O)O)NC1=O (configuration not stated),-28%,-12,-20%,-11%,21µM*,-16%
Cc1nnc(SCc2cc(=O)n3c(C)cccc3n2)s1,12%,nt,6%,27%[57 µM],nt,-2%[59 µM]

# Assay outcomes (PubChem)
